Screening data deposited in PubChem by National Center for Advancing Translational Sciences (NCATS).
AmpC inh detg: qHTS Inhibitors of AmpC Beta-Lactamase (assay with detergent). Potency, µM (top dose mostly 114 µM), most hits filed as inhibitors. actives 0.041% (n = 370,000). AID 485294, 2010. AmpC hydrolysis of nitrocefin, absorbance 480 nm, 0.01% Triton. P00811; note: nearly all actives have a fitted effect of over 25% in size
Target sequence (P00811 whole entry, looked up): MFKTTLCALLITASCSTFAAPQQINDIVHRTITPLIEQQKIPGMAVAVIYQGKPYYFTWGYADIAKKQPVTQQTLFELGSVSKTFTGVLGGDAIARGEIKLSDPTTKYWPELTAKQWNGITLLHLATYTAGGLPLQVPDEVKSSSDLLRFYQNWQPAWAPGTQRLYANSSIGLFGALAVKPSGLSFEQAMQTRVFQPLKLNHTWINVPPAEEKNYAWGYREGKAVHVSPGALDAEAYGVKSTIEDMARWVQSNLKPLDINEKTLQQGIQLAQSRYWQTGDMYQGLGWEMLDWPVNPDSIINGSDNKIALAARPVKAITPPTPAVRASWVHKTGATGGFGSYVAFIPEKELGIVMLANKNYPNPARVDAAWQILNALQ
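AmpC (5.3 nM in the dispensed reagent) in 20 mM phosphate pH 7.0 with 0.01% (detergent screen) or 0.0001% Triton X-100 was preincubated with compounds for 15 min at room temperature. Nitrocefin was then added from an 800 uM solution, and hydrolysis was followed at 480 nm.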
Shiga toxin inh: A qHTS for Small Molecule Inhibitors of Shiga Toxin. inhibition, % at 38.7 µM. Vero cells, Shiga toxin protein synthesis inhibition reporter. actives 9.2% (n = 290,000). AID 2315, 2010; in the data active = inhibition mostly above about 28%, no sharp cut-off; inactive = mostly below about 43%
Cycloheximide cs: Cycloheximide Counterscreen for Small Molecule Inhibitors of Shiga Toxin; actives 12% (n = 300,000); max response, %; cell reporter, cycloheximide protein synthesis inhibition counterscreen; in the data active = max response mostly above about 13%, no sharp cut-off; inactive = mostly below about 14%; note: read at 38.3 µM for the half of the compounds with a filed dose
AmpC inh no detg: qHTS Inhibitors of AmpC Beta-Lactamase (assay without detergent) | P00811 | AmpC nitrocefin hydrolysis, absorbance 480 nm, 0.0001% Triton | Potency, µM (titrated, usually from 57.1 µM), usual class: inhibitors | actives 0.52% (n = 330,000) | AID 485341, 2010; note: nearly all actives have a fitted effect of over 20% in size
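AmpC (5.3 nM in the dispensed reagent) in 20 mM phosphate pH 7.0 with 0.01% (detergent screen) or 0.0001% Triton X-100 was preincubated with compounds for 15 min at room temperature. Nitrocefin was then added from an 800 uM solution, and hydrolysis was followed at 480 nm.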
NS1 inh: qHTS Assay for Inhibitors of Influenza NS1 Protein Function; Potency, µM (highest dose often 46.1 µM); actives 0.4% (n = 270,000); calls by dose curve; note: actives are rising curves; nearly all actives have a fitted effect of over 50% in size
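OD600 was taken as the measure of yeast growth restored by compound in an NS1-expressing S. cerevisiae strain. Cells had been washed out of glucose medium and diluted 1:100 into galactose -URA medium, pH 6.0.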
Large screens that a line does not name were inactive. This excerpt belongs to a sample that is enriched for hits. Unless noted, calls come from the whole dose curve; as a rule, active = well fitted curve in the direction sought with a large enough effect; inconclusive = small, poorly fitted or top-dose-only effect, or another doubt; inactive = no such curve, though single readings can be large; an effect the other way counts as inactive or inconclusive.

Nc1nc(-c2nc3ccccc3[nH]2)cs1	Shiga toxin inh 70, Cycloheximide cs 33
Cc1cc(C(=O)COC(=O)c2ccc(O)cc2O)c(C)n1-c1ccccc1	AmpC inh detg inconclusive (no result: Shiga toxin inh, Cycloheximide cs, NS1 inh)
O=C(Nc1cccc(NC(=O)c2ccccc2Cl)c1)c1ccc(F)cc1	none
COc1ccccc1NC(=O)c1cc2cc(Br)ccc2cc1O	Shiga toxin inh 85, Cycloheximide cs 24, AmpC inh no detg inconclusive
Cc1ccc2c(c1)c1nnc(SCC(=O)N3CCCc4ccccc43)nc1n2CC(=O)O	Shiga toxin inh 76.2, Cycloheximide cs 32.1
CCOC(=O)c1sc(=NC(=O)CCS(=O)(=O)c2ccccc2)n(C)c1C	AmpC inh detg inconclusive (no result: NS1 inh)
Cc1nn(-c2cccc(Cl)c2)nc1C(=O)O	none
O=C(c1cn(-c2ccc(Cl)c(Cl)c2)nn1)C1CC1	AmpC inh detg inconclusive, Shiga toxin inh 51, Cycloheximide cs 37 (no result: NS1 inh)
Cc1ccc2c(c1)C(O)(CC(=O)/C=C/C=C/c1ccccc1)C(=O)N2 (stereo unspecified)	Cycloheximide cs 27
COc1ccc(OC)c(NC(=O)CSc2ncc3c(n2)-c2ccccc2N(C)S3(=O)=O)c1	none (no result: Shiga toxin inh, Cycloheximide cs, AmpC inh no detg, NS1 inh)
Cc1ccccc1NS(=O)(=O)c1cccc2nsnc12	none
Nc1cccc2c1C(=O)N(C(=O)/C=C/c1ccc(F)cc1)C2=O	Shiga toxin inh 76, Cycloheximide cs 37 (no result: NS1 inh)
Nc1nnnn1CC(=O)N/N=C/c1cccs1	Cycloheximide cs 17.0
CCOc1ccc(/C=C/c2nc(C#N)c(N3CCN(c4ccccc4)CC3)o2)cc1	none (no result: Shiga toxin inh, Cycloheximide cs, AmpC inh no detg, NS1 inh)
COC(=O)c1[nH]c2ccc(F)cc2c1NC(=O)Nc1ccc(OC)cc1	AmpC inh detg inconclusive
O=C(Nc1ccc2[nH]c(=O)[nH]c2c1)c1cc(F)c(F)cc1Cl	none
Cc1ccc(/C=N/Nc2ccc(C(=O)O)cc2)s1	none (no result: NS1 inh)
CC(C)Sc1nnc(NC(=O)c2ccc3c(c2)OCO3)s1	Shiga toxin inh 56, Cycloheximide cs 24
CCOC(=O)CN(C(=O)CNC(=O)c1ccco1)C(C(=O)NC1CCCCC1)c1cccnc1 (stereo unspecified)	none
Cc1cc(Cl)ccc1OCC(=O)N1C(C)CCCC1C (stereo unspecified)	Shiga toxin inh 73, Cycloheximide cs 20
O=c1c2cc(-c3ccccc3)sc2ncn1-n1cccc1	Shiga toxin inh 79.4, Cycloheximide cs 39.3
CN(C)C(=O)Oc1ccc(OC(=O)c2ccccc2)cc1	Shiga toxin inh 20, Cycloheximide cs 39
CCOC(=O)C1CCN(CC(=O)N2CCc3ccccc32)CC1	none
COc1cc(NC(=O)c2cc3ccccc3cc2O)c(OC)cc1Cl	Shiga toxin inh 63, Cycloheximide cs 19, AmpC inh no detg 3.5µM
CSc1ncccc1C(=O)OCC(=O)NCc1ccc2c(c1)OCO2	none (no result: NS1 inh)
Cc1cc(C)nc(S/C=C/C(=O)c2ccccc2F)n1	Shiga toxin inh 119, Cycloheximide cs 54
COc1ccc(C(C#N)N2N=C(c3ccccc3)CC2c2ccccc2)cc1OC (stereo unspecified)	Shiga toxin inh 44.3, Cycloheximide cs 68.5
CCn1cnc2sc(-c3ccccc3)cc2c1=O	Shiga toxin inh 112, Cycloheximide cs 29
O=C(c1cc2ccccc2[nH]1)N(Cc1cccnc1)CC1CCCN(C2CCCCC2)C1 (stereo unspecified)	Cycloheximide cs 14.7
COCCn1c(SC)nnc1-c1c[nH]c2ccccc12	none
CCOC(=O)CN1CC23C=CC(O2)C(C(=O)Nc2ccc(C(C)=O)cc2)C3C1=O (stereo unspecified)	AmpC inh detg inconclusive, AmpC inh no detg 1.1µM
Cn1cnc2c(=O)oc3ccc(S(=O)(=O)Nc4ccc(F)cc4)cc3c21	none (no result: Shiga toxin inh, Cycloheximide cs, AmpC inh no detg, NS1 inh)
O=C(Nc1cccs1)Nc1ccccc1Br	Shiga toxin inh 46.7, Cycloheximide cs 30.1 (no result: NS1 inh)
COc1ccc(-c2nc3ccccc3c(=O)o2)cc1OC	none
COC(=O)c1ccc(NC(=O)c2ccc3c(c2)NC(=O)C2CCCN32)cc1 (stereo unspecified)	none (no result: Shiga toxin inh, Cycloheximide cs, NS1 inh)
NC(=O)C[C@H](N)C(N)=O	none (no result: AmpC inh detg, Shiga toxin inh, Cycloheximide cs, AmpC inh no detg)
CCOc1ccc(N(CC(=O)NCC(C)C)S(C)(=O)=O)cc1	none
O=C(N/N=C/c1ccco1)c1cccc(NC(=O)c2cccc(Cl)c2)c1	Shiga toxin inh 80.9, Cycloheximide cs 41.2
O=C(c1cnn(-c2ccccc2)c1)c1ccccc1O	Shiga toxin inh 75, Cycloheximide cs 70
COc1ccc(Cl)cc1NC(=O)Nc1cnccn1	none
CCOc1ccc(C2C(C(=O)c3ccco3)=C(O)C(=O)N2CCCn2ccnc2)cc1OCC (stereo unspecified)	none
Brc1ccc2nc(N3CCN(c4ccccc4)CC3)sc2c1	Shiga toxin inh 156, Cycloheximide cs 47 (no result: NS1 inh)
Cn1c(C(=O)OCC(=O)NCc2ccc(F)cc2)cc2occc21	none (no result: Shiga toxin inh, Cycloheximide cs, NS1 inh)
C/C(=N/NC(=O)CCC(=O)Nc1cccc(Cl)c1)c1ccc(C)cc1	AmpC inh detg inconclusive
CCc1ccc(-c2nc(CS(=O)CC(=O)NCCc3ccc(C)cc3)c(C)o2)cc1 (stereo unspecified)	none (no result: Shiga toxin inh, Cycloheximide cs, AmpC inh no detg, NS1 inh)
O=C(NCc1ccccc1)c1ccc(CS(=O)(=O)c2c(Cl)cccc2Cl)o1	none (no result: Shiga toxin inh, Cycloheximide cs, AmpC inh no detg, NS1 inh)
O=S(=O)(c1ccc(N2CCN(Cc3ccccc3)CC2)nc1)N1CCCC1	none (no result: Shiga toxin inh, Cycloheximide cs, NS1 inh)
O=C(NCCNC(=O)c1ccco1)c1ccc(F)cc1	none
Cc1cccc(NC(=S)N(CCN(C)C)C(C)c2ccccn2)c1 (stereo unspecified)	AmpC inh detg inconclusive
Cn1cc(Br)c(C(=O)Nc2c(F)c(F)c(F)c(F)c2F)n1	none
COc1cccc(-c2nnc3sc(CN4CCCCC4)cn23)c1	none (no result: Shiga toxin inh, Cycloheximide cs, AmpC inh no detg, NS1 inh)
C=C[C@@H]1CN2CC[C@@H]1C[C@@H]2[C@H](O)c1ccnc2ccc(OC)cc12	none (no result: AmpC inh detg, Shiga toxin inh, Cycloheximide cs, AmpC inh no detg)
COc1ccc(Cl)cc1NC(=S)N1CCC(c2ccc(C)cc2)C1 (stereo unspecified)	none (no result: NS1 inh)
COC(=O)c1sccc1NC(=O)Nc1ccc(F)cc1F	AmpC inh detg inconclusive
COCC(C)n1c(COc2ccccc2F)nnc1SCC(=O)c1c(N)n(C)c(=O)n(C)c1=O (stereo unspecified)	none
Nc1c(C=C2C=CC(=O)C=C2)c(=O)nc2snc(SCc3ccccc3)n12	Shiga toxin inh 47, Cycloheximide cs 33, AmpC inh no detg inconclusive, NS1 inh inconclusive
O=C(NCCCCCNC(=O)c1cccnc1)c1cccnc1	none
Fc1cccc(NC(=S)NCc2ccccn2)c1	AmpC inh detg inconclusive, Shiga toxin inh 94.0, Cycloheximide cs 49.9
Cc1ccc(NC(=S)NNC(=O)Nc2ccccc2)cc1	Shiga toxin inh 109, Cycloheximide cs 54
CC1CCCC(C)N1C(=O)CSc1nnc(-c2cccs2)o1 (stereo unspecified)	Shiga toxin inh 51.4, Cycloheximide cs 35.0
CCOC(=O)C(NCc1ccccc1OC)(NC(=O)CC)C(F)(F)F (stereo unspecified)	none
CCCCCc1nnc(NC(=O)c2cccc(S(=O)(=O)N3CCOCC3)c2)s1	none (no result: Shiga toxin inh, Cycloheximide cs, NS1 inh)
O=C1c2ccccc2C(=O)N1CCC(=O)N1CCCc2ccccc21	Cycloheximide cs 34
CCc1ccccc1NC(=S)N(Cc1ccc(OC)cc1)CC1CCC(C(=O)O)CC1 (stereo unspecified)	none (no result: NS1 inh)
CSc1ccccc1C(=O)C1CCCN(C(=O)c2ccc(N3CCOCC3)cc2)C1 (stereo unspecified)	Shiga toxin inh 34, Cycloheximide cs 17
